Mdm2 MdmX PPI: inhibitors of human Mdm2/MdmX interaction. O15151+Q00987. SaOS-2 split-luciferase Mdm2/MdmX complementation, luminescence. inhibition, % at 8 µM. actives 3% (n = 330,000). AID 485346;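 active = inhibition of at least 50% at 8 µM in the primary screen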
Target sequence (O15151 whole entry, looked up): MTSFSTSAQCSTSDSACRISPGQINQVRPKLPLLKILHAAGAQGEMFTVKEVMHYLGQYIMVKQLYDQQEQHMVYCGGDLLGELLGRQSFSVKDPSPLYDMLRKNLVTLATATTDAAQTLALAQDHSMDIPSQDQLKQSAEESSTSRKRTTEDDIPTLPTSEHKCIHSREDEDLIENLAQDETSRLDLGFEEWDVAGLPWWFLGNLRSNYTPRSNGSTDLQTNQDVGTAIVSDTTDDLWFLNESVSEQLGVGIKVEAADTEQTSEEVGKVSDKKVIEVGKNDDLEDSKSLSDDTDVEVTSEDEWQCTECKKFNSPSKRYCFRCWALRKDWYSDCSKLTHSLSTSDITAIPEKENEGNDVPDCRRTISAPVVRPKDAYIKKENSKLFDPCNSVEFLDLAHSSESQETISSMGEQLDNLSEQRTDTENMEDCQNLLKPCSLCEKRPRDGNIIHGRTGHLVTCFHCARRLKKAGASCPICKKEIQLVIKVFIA
Target sequence (Q00987 whole entry, looked up): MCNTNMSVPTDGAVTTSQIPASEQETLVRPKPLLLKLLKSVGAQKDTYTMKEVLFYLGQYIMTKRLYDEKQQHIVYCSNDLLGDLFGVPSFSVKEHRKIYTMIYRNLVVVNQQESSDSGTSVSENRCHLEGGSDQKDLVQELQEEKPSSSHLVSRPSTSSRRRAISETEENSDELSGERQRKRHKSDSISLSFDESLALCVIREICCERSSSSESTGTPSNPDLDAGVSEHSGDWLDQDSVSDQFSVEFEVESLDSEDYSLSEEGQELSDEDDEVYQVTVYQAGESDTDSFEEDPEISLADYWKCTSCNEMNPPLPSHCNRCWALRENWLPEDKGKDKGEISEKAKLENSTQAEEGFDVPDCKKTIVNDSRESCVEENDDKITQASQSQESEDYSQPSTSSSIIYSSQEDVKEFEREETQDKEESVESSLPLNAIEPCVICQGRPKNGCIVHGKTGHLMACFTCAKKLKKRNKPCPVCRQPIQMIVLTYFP
MPTP inh: permeability transition pore inhibition; isolated mouse mitochondria, Ca2+ swelling absorbance, 30 min; inhibition, % at 10 µM; actives 1.4% (n = 360,000);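 active = inhibition of 50% or more, scaled per plate between neutral and stimulator controls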
SKKanGAS inh: blocks kanamycin growth of S. pyogenes SKKanGAS strain; BacTiter-Glo, 6 h; inhibition, % at 7.5 µM; AID 1662; actives 1.3% (n = 300,000);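 active = mean replicate score, as percent of positive control median, at least 50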;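 also: strain carries kanamycin resistance gene driven by streptokinase promoter and grows in 40 µg/ml kanamycin; loss of luminescence reflects streptokinase promoter inhibition or plain growth inhibition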
CSC inhib: cancer stem cell inhibition; cancer stem cell-like cells viability, luminescence; inhibition, % at 7.5 µM; actives 1.1% (n = 300,000); in the data active = inhibition above about 75%; tested in HMLE shEcad cells
Beta cell apopt: beta cell apoptosis inhibition. INS-1E cytokine-induced death, ATP luminescence, 48 h; percent of positive-control rescue, neutral wells zero. protection from apoptosis, % (concentration not given with the values). actives 0.8% (n = 300,000);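 active = Every replicate reaches about 75%, or at least half do and their mean reaches it too, limit read from the data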;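 also: higher means more ATP so stronger rescue from cytokine killing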
Calb FLC: affects C. albicans growth with fluconazole; growth inhibition, % (test concentration not listed); actives 0.57% (n = 300,000); C. albicans CaCi-2 (fluconazole-resistant clinical isolate) + fluconazole, Alamar Blue growth, 48 h; AID 1979;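 active = growth inhibition above about 58% in most replicates, limit read from the data, passing the limit was not always enough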;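 also: all wells also contain fluconazole at 8 µg/ml as a sub-toxic cotreatment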
Of the large screens only hits and unclear results are named; the others gave an inactive call. The list is not random: actives were taken first. Their share in the collection is about 5.4%.

CCC(=O)NC(c1ccco1)c1cc(Cl)c2cccnc2c1O (configuration not stated)	Calb FLC 90
COc1ccc(CNC(=O)C(c2ccco2)N(C(=O)c2snc(C(N)=O)c2N)c2cccc(OC)c2)cc1 (configuration not stated)	none
N=c1c(C(=O)NC2CCCCC2)cc2c(=O)n3ccccc3nc2n1Cc1cccnc1	none
C/C(=N\Nc1nc2ccc(Cl)cc2o1)c1ccccc1	SKKanGAS inh 67.6
CN1/C(=C\C=C2/SC(=S)NC2=O)C(C)(C)c2ccccc21	Beta cell apopt 99
O=c1cc(CCc2ccccc2)oc2cccc(O)c12	none (no result: Mdm2 MdmX PPI, SKKanGAS inh, CSC inhib, Beta cell apopt, Calb FLC)
CC1Cc2ccccc2N1CC(=O)Nc1ccc(Cl)c(S(=O)(=O)N(C)C)c1 (configuration not stated)	none
CSc1ccc(/C=C2\CCn3c2nc2cc(C(=O)O)ccc2c3=O)cc1	SKKanGAS inh 52
CC(C)=CCC/C(C)=C/Cc1c(O)ccc(C(=O)/C=C/c2ccc(O)cc2)c1O	SKKanGAS inh 105.6, CSC inhib 121.0
Cc1[nH]n2c(=O)cc(C(C)(C)C)nc2c1-c1ccccc1	SKKanGAS inh 89
CCc1ccc(C2c3[nH]c4ccccc4c3CCN2C(=O)c2ccc(=O)n(C)n2)cc1 (configuration not stated)	Calb FLC 88
O=C(Nc1nc(-c2ccc3c(c2)OCCO3)cs1)c1ccco1	SKKanGAS inh 56.5
COc1ccc(Cn2c(C)nc3c(c2=O)c2nc4ccccc4nc2n3Cc2ccco2)cc1	none (no result: Mdm2 MdmX PPI, SKKanGAS inh, CSC inhib, Beta cell apopt, Calb FLC)
O=S(=O)(c1cccc(-c2nnco2)c1)N1CCOCC1	none
O=C(Nc1cc(C(F)(F)F)ccc1N1CCCC1)c1cccnc1	none (no result: Beta cell apopt)
CCc1ccc(/C=C2/SC(=S)N(CC(=O)Nc3nc4ccccc4s3)C2=O)cc1	SKKanGAS inh 79
COc1ccc(C(=O)Nc2ccccc2C(=O)N/N=C/c2ccccn2)cc1OC	Beta cell apopt 95
Cc1ccccc1N1CCN(Cc2c[nH]c3ccccc23)CC1	Beta cell apopt 111
CC(C)(C)CC(=O)N1CCC(c2nc3c(nnn3Cc3c(F)cccc3Cl)c(=O)[nH]2)CC1	SKKanGAS inh 74
Nc1ccc(C#Cc2ccc3sc4ccccc4c(=O)c3c2)cc1	none (no result: Beta cell apopt)
O=[N+]([O-])c1ccccc1S(=O)(=O)Oc1ccccc1/C=N/n1cnnc1	none (no result: CSC inhib)
Clc1nnc(N/N=C/c2ccccc2)c2ccccc12	none
CCOC(=O)c1cc(-c2ccc(N3CCOCC3)cc2)nn1-c1ccccc1C(=O)O	none
CCCCCCSc1ccc(-c2nc3ccccn3c2NCCCC)cc1	SKKanGAS inh 51, CSC inhib 86
CCOC(=O)N1CCN(c2ccc(N3C(=O)CCCC3=O)cc2[N+](=O)[O-])CC1	none
CCc1nc2c(OCCn3cccc3)cccn2c1N(C=O)Cc1ccc(OC)cc1	none (no result: Mdm2 MdmX PPI, SKKanGAS inh, CSC inhib, Beta cell apopt, Calb FLC)
O=C(CCN1C(=O)/C(=C/c2ccc(F)cc2)SC1=S)NNC(=O)c1ccncc1	none
CC(C)(C)NC(=O)NC(=O)COC(=O)COc1ccc2c(c1)CCC2	none (no result: CSC inhib)
O=C(NC(Cc1c[nH]c2ccccc12)C(=O)N/N=C/c1cccc2ccccc12)c1cccs1 (configuration not stated)	SKKanGAS inh 60.3
CC1CCCN(C(=O)c2cccc(S(=O)(=O)Nc3cc(C(F)(F)F)ccc3Cl)c2)C1 (configuration not stated)	Calb FLC 94 (no result: Mdm2 MdmX PPI)
CC(C)CCN(CC(=O)NC1CCCC1)C(=O)C(=O)Nc1ccc2c(c1)OCCO2	none
O=C(N/N=C/c1cc(Cl)ccc1O)c1cccnc1	SKKanGAS inh 85, Beta cell apopt 86
CN(C)S(=O)(=O)c1ccc(N2CCCC2)c(C(=O)Nc2nccs2)c1	none (no result: SKKanGAS inh, Calb FLC)
CCOc1c(OC(C)=O)ccc(/C=C/c2ccc3cccc(OC(C)=O)c3n2)c1[N+](=O)[O-]	SKKanGAS inh 85
NC(=O)COC(=O)c1cccc(NS(=O)(=O)/C=C/c2ccccc2)c1	none (no result: CSC inhib)
C#CCOCCOCCOCCNc1nc(N2CCN(C(=O)CCCCCCCCCCNC(=O)[C@H]([C@@H](C)CC)n3cc(CCCCN=C(N)N)nn3)CC2)nc(N2CCN(C(=O)CCCCCCCCCCNC(=O)[C@H](CCCCN)n3cc(C)nn3)CC2)n1	Beta cell apopt 98 (no result: MPTP inh, SKKanGAS inh, Calb FLC)
CCOC(=O)c1cc(C#N)c(N2CCN(c3ccc(OC)cc3)CC2)[nH]c1=O	Calb FLC 92
CCOc1cc(/C=C/c2cc(C(F)(F)F)[nH]c(=O)n2)ccc1O	none
CCN1C/C(=C/c2ccc(N3CCOCC3)cc2)C(=O)/C(=C/c2ccc(N3CCOCC3)cc2)C1	CSC inhib 103 (no result: Mdm2 MdmX PPI)
O=C(/C=C/c1cn(-c2ccccc2)nc1-c1ccccc1)Nc1ccc(C(=O)O)cc1	SKKanGAS inh 49.9
CCNC(=S)N/N=C/c1c(C)nn(-c2cccc(Cl)c2)c1Cl	none
CCS(=O)(=O)N1CCN(Cc2ccccc2OC)CC1	none
O=C(NC(=S)Nc1ccc(Cl)cn1)C(c1ccccc1)c1ccccc1	SKKanGAS inh 77
CCC(=O)NC(c1cccs1)c1cc([N+](=O)[O-])c2cccnc2c1O (configuration not stated)	CSC inhib 109, Calb FLC 86
CC(C)(CCc1ccccn1)C(=O)CCCc1ccccn1	none (no result: Mdm2 MdmX PPI, SKKanGAS inh, CSC inhib, Beta cell apopt, Calb FLC)
Cc1ccc(-c2nc3cc(NS(=O)(=O)c4ccc(C)cc4)ccc3o2)cc1	SKKanGAS inh 85
COCc1cc(=O)n2[nH]cc(-c3ccccc3)c2n1	none
COC(=O)c1cc(=O)n(Cc2cccs2)c(=Nc2ccccc2)s1	CSC inhib inconclusive
N=C1S/C(=C\c2ccccc2F)C(=O)N1c1ccc(F)cc1	none
O=c1cc(-c2ccccc2)[nH]n1-c1nc2ccccc2s1	SKKanGAS inh 82, CSC inhib 98
COc1ccc(NC(=O)CSc2nnc(-c3cccc(O)c3)o2)cc1	none (no result: CSC inhib)
COC(=O)c1c[nH]n2c(=O)c(Cc3ccc(F)cc3Cl)c(C)nc12	Calb FLC 97
COc1ccccc1/C=C/c1ccc2cccc(O)c2n1	SKKanGAS inh 97
CO/N=C/c1ccc(N2CCN(C(=O)c3ccc(C)cc3)CC2)c([N+](=O)[O-])c1	Calb FLC 108.6
Cc1ccc(CNC(=O)Nc2ccc(Cl)cc2)cc1	none
O=C(Nc1cccnc1)c1cccnc1	Beta cell apopt 105

Screening data as filed in PubChem.
